# Data reported in PubChem BioAssay (NCI).
# About 83,000 compounds went through this panel and 20% of them were active in at least one assay; those are over-represented in the sample as a whole.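 The endpoint reported here, percent growth, reads 100 for growth as untreated, 0 for no net growth and -100 for all cells dead.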 A number with no mark means an inactive call. The source made the active and inactive calls. How the source made its calls: active means growth percent below 10; inactive means the rest.
# What was measured:
# Assay in all cases: NCI-60 one-dose screen, 48 h (100 = growth as untreated, 0 = no growth, -100 = all killed)
# Conditions in all cases: 10 µM unless noted
# SK-MEL-2 melanoma = tested on: SK-MEL-2 melanoma
# EKVX NSCLC = tested on: EKVX NSCLC
# UO-31 renal = tested on: UO-31 renal
# TK-10 renal = tested on: TK-10 renal
# ACHN renal = tested on: ACHN renal
# CAKI-1 renal = tested on: CAKI-1 renal
# A498 renal = tested on: A498 renal
# CCRF-CEM leukemia = tested on: CCRF-CEM leukemia
# MOLT-4 leukemia = tested on: MOLT-4 leukemia
# SR leukemia = tested on: SR leukemia
# RPMI-8226 leukemia = tested on: RPMI-8226 leukemia
# OVCAR-8 ovarian = tested on: OVCAR-8 ovarian
# OVCAR-5 ovarian = tested on: OVCAR-5 ovarian
# SK-OV-3 ovarian = tested on: SK-OV-3 ovarian
# IGROV1 ovarian = tested on: IGROV1 ovarian
# OVCAR-3 ovarian = tested on: OVCAR-3 ovarian
# HS 578T breast = tested on: HS 578T breast
# NCI/ADR-RES ovarian = tested on: NCI/ADR-RES ovarian
# OVCAR-4 ovarian = tested on: OVCAR-4 ovarian
SMILES,growth (SK-MEL-2 melanoma),growth (EKVX NSCLC),growth (UO-31 renal),growth (TK-10 renal),growth (ACHN renal),growth (CAKI-1 renal) [%],growth (A498 renal),growth (CCRF-CEM leukemia),growth (MOLT-4 leukemia),growth (SR leukemia),growth (RPMI-8226 leukemia),growth (OVCAR-8 ovarian),growth (OVCAR-5 ovarian),growth (SK-OV-3 ovarian),growth (IGROV1 ovarian),growth (OVCAR-3 ovarian),growth (HS 578T breast),growth (NCI/ADR-RES ovarian),growth (OVCAR-4 ovarian) [%]
COc1ccc(-c2ccnc(SCc3cc4cc(Cl)ccc4[nH]c3=O)n2)cc1,99%,57.1%,79.1%,19.5%,55%,26.2,41.6%,79.1%,93.6%,92.5%,73.8%,34.1%,135%,-2.33% (active),95.8%,58.2%,-5.84% (active),44.8%,
CN(C)c1ccnc(CNCCSC2(c3ccc(C(F)(F)F)cc3)c3ccccc3CCc3ccccc32)c1,-37.6% (active),-25.3% (active),1.7% (active),0.0233% (active),-12.1% (active),,-4.68% (active),-43.6% (active),-20.9% (active),-50.9% (active),-47.8% (active),-87.3% (active),-22.7% (active),-17.4% (active),-5.42% (active),-36.5% (active),-23.4% (active),-73.9% (active),
Cc1cc(=O)oc2cc(OCCOc3ccc(/C=C/C(=O)Nc4ccccc4N)cc3)ccc12,59.1%,38.8%,7.73% (active),43.3%,37.1%,30.7,14.4%,6.51% (active),4.54% (active),26.1%,1.06% (active),38.5%,,11.1%,38.7%,20.3%,40.6%,16.4%,41.2
CC(=O)OC[C@@]1(C)C2CC[C@]3(C)C(CC=C4C5CC(C)(C)CC[C@]5(C(=O)Nc5ccc(Br)cc5)CC[C@]43C)[C@@]2(C)C[C@@H](OC(C)=O)[C@@H]1OC(C)=O (stereo partly specified),42.2%,32.8%,37.2%,45.7%,39%,42,64.3%,28.7%,38%,32%,14.5%,35.9%,92.8%,44%,57.3%,45%,80.5%,42.5%,42
CC(C)CSc1nc(NCCc2c[nH]c3ccccc23)c(C#N)c(-c2ccc(Cl)cc2)n1,90.1%,46.1%,65.1%,108%,67.4%,,113%,20.6%,20.8%,7.81% (active),36.3%,76.2%,80.5%,81.7%,96.2%,76.4%,51.6%,54.7%,
COc1ccc(N2N=C(c3ccc4c(c3)OCO4)CC2c2cccc(NC(=O)CCCNS(=O)(=O)c3ccc(F)cc3)c2)cc1 (stereo unspecified),73.5%,52.1%,56.2%,66.8%,59.2%,49,67.6%,53.5%,33.4%,18.3%,39.4%,78.8%,99.2%,83.5%,90.7%,81.3%,67.2%,84.5%,57.5
CC(C)CSc1nc(NCCc2c[nH]c3ccccc23)c(C#N)c(-c2ccc(F)cc2)n1,78.9%,45.9%,70.3%,92.4%,59.6%,,92.8%,22.1%,,,31.5%,59.5%,101%,57.9%,78.3%,76.9%,39.6%,39.9%,72.8
COc1ccc(-c2nc(SCC(C)C)nc(NCCc3c[nH]c4ccccc34)c2C#N)cc1,80.9%,40.5%,57.2%,120%,69.5%,54.1,97.4%,36.2%,40.4%,,42.8%,,81.5%,71.7%,101%,85.4%,43.2%,61.3%,73.8
COc1ccc(-c2nc(SC(C)C)nc(NCCc3c[nH]c4ccccc34)c2C#N)cc1,74.6%,30.4%,40%,90.6%,48.9%,,65.9%,18.5%,18.1%,2.63% (active),16.3%,66.5%,65.4%,72%,94.3%,63.8%,36.3%,32.5%,57.1
CC(C)Sc1nc(NCCc2c[nH]c3ccccc23)c(C#N)c(-c2ccc(F)cc2)n1,70.3%,32.7%,44.8%,96.3%,51.7%,42.7,42.4%,11.7%,12%,-19.8% (active),14.1%,57.3%,81.9%,76.9%,90.4%,58.1%,43%,29.5%,59.1
Cc1cc(=O)oc2cc(OCCCOc3ccc(/C=C/C(=O)Nc4ccccc4N)cc3)ccc12,48.7%,31.2%,-22.9% (active),49.8%,34.6%,29.6,11.2%,9.74% (active),12.5%,21.4%,0.19% (active),44.2%,37.5%,7.97% (active),39.4%,5.72% (active),48.3%,21.3%,
CN(C)c1ccnc(NCCCSC(c2ccccc2)(c2ccccc2)c2ccccc2)c1,43%,35.5%,28.9%,74.4%,53.3%,30.8,89.6%,-26.3% (active),-8.29% (active),-55.5% (active),-58.9% (active),59.4%,84.5%,63%,50.5%,49.6%,59.9%,40.4%,33.4
CCCCSc1nc(NCCc2c[nH]c3ccccc23)c(C#N)c(-c2ccc(F)cc2)n1,72%,40.9%,56.3%,107%,71.9%,48.2,103%,36.5%,36.5%,5.24% (active),49.7%,75.1%,97.3%,83%,92.3%,74.3%,58.3%,58.2%,76.1
Cc1ccc(C(=O)CSc2nc3ccc(C)cc3c(=O)n2-c2ccc(F)cc2)cc1,116%,62.8%,43.8%,56.3%,19.3%,53,19.6%,88%,93.2%,99.7%,98.5%,31.3%,,54.9%,80.5%,89.5%,-8.71% (active),40.6%,28.6
CCCSc1nc(NCCc2c[nH]c3ccccc23)c(C#N)c(-c2ccc(F)cc2)n1,92%,50.8%,68.7%,91.6%,59.2%,52.3,96.8%,33.6%,42.5%,6.1% (active),38.4%,65.2%,82.6%,72.3%,85.8%,84.9%,34.9%,49.5%,70.7
